Active and inactive are the calls of the source. No rule for the calls is given here.
Experiment: viability of Vero 76 cells – cell-based, set 6, cytotoxicity control for VEEV inhibitor project (AID 624295)
Settings: Vero 76 cells viability, cytotoxicity counter-screen; series mostly up to 25 µM; viability: at the top concentration

Structure (SMILES)	viability
NS(=O)(=O)c1ccc(-n2c(-c3ccccc3)nc3ccc(Br)cc3c2=O)cc1	91.6% (inactive)
CCN1CCN(Cc2nc3cc([N+](=O)[O-])ccc3c(=O)n2-c2ccccc2)CC1	90% (inactive)
O=c1c2cc([N+](=O)[O-])ccc2nc(CN2CCNCC2)n1-c1ccccc1	96% (inactive)
CCN1CCN(Cc2nc3ccc(C(N)=O)cc3c(=O)n2-c2ccccc2)CC1	94.3% (inactive)
O=c1c2cc([N+](=O)[O-])ccc2nc(CN2CCCCC2)n1-c1ccccc1F	96.7% (inactive)
O=c1c2cc([N+](=O)[O-])ccc2nc(CN2CCNCC2)n1-c1ccccc1F	74.1% [at 50 µM] (inactive)
CCN1CCN(Cc2nc3ccc([N+](=O)[O-])cc3c(=O)[nH]2)CC1	94.6% (inactive)
CCN1CCN(Cc2nc3ccc([N+](=O)[O-])cc3c(=O)n2-c2ccccc2)CC1	77.2% [at 50 µM] (inactive)
CCN1CCN(Cc2nc3ccc(C(=O)N(C)C)cc3c(=O)n2-c2ccccc2)CC1	102% (inactive)
CCN1CCN(Cc2nc3ccc([N+](=O)[O-])cc3c(=O)n2-c2ccc(F)cc2)CC1	94% (inactive)
CCN1CCN(Cc2nc3ccc([N+](=O)[O-])cc3c(=O)n2-c2cccc(F)c2)CC1	98.8% (inactive)
CCN1CCN(Cc2nc3ccc([N+](=O)[O-])cc3c(=O)n2C(C)C)CC1	85.8% (inactive)
CCN1CCN(Cc2nc3cccc([N+](=O)[O-])c3c(=O)n2-c2ccccc2)CC1	82.6% (inactive)
CN1CCN(Cc2nc3ccc([N+](=O)[O-])cc3c(=O)n2-c2ccccc2F)CC1	87.8% [at 50 µM] (inactive)
CCN1CCN(Cc2nc3ccc(I)cc3c(=O)n2-c2ccccc2)CC1	79.1% (inactive)
